For 38 compounds, growth results are on record in PubChem BioAssay (NCI).

Each structure is given as a SMILES string. The panel holds about 83,000 compounds, 20% with a hit somewhere; the sample as a whole holds those more often.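 Plates (96-well) were seeded with cells, treated with compound at one concentration, and incubated for 48 hours before percent growth was determined.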 The source made the active and inactive calls. The calls were made as follows: active = growth percent below 10; inactive = the rest.

The first experiment has as its system NCI-H23 lung. The experiment can be described thus: NCI-60 one-dose screen, 48 h (100 = growth as untreated, 0 = no growth, -100 = all killed). To be noted: 10 µM unless noted.
In the case of `COc1ccc(S(=O)(=O)N2CCCCC2)cc1NC(=O)c1[nH]c(C)c2c1CCCCC2=O`, the growth is 26% (inactive).

Turning to `Oc1ccccc1-c1nnc(CNc2ccc(Cl)cc2)o1`, the growth is 34.8% (inactive).

On to `CCN=C1C=CC(=C(c2ccc(N)cc2)c2ccc(N(CC)CC)c(C)c2)C=C1`, for which the growth was -14.9% (active).

With `COc1ccc(S(=O)(=O)N2CC3(COC3)C2)cc1NC(=O)c1[nH]c(C)c2c1CCCCC2=O`, the growth was 59.4% (inactive).

In the case of `Cc1ccc(C2=NN3C(C2)c2cc(Br)ccc2OC32CCN(Cc3ccccc3)CC2)o1` (stereo unspecified), the growth is 94.9% (inactive).

Regarding `Oc1cccc2ccc(N/N=C/c3cc(CN4CCOCC4)c(O)c4ncccc34)nc12`, the growth is -2.08% (active).

Consider `CC/C=C\C[C@H](O)C/C=C1/C(=O)C=C[C@@]1(C)C/C=C\CCCC(=O)OC`, for which the growth was 87.2% (inactive).

In the case of `N#CCCN=Nc1c(O)[nH]c2ccc([N+](=O)[O-])cc12`, the growth was 94.9% (inactive).

As to `O=C(N/N=C/c1ccccc1O)c1ccccc1Nc1ccnc(C(F)(F)F)c1`, the growth was 30.2% (inactive).

As for `COc1ccc(C2C(C#N)=C(N)Oc3n[nH]c(-c4cccs4)c32)cc1I` (stereo unspecified), the growth was 92.8% (inactive).

Consider `O=S(=O)(Nc1ccc(OC(F)F)cc1)c1ccc(-c2cnc(C3CC3)o2)cc1`, for which the growth was 73.4% (inactive).

Regarding `O=C1C=C(OCC=C(Cl)Cl)C(=O)c2ccccc21`, the growth was 57.4% (inactive).

`Cc1cc(C)nc(SC2=C(Nc3ccc(O)cc3)C(=O)N(Cc3ccccc3)C2=O)n1`: the growth was 98.8% [40 µM] (inactive).

Turning to `Cc1cc2nc(NC(=O)CN3CCN(CCN4C(=O)c5cccc6cccc(c56)C4=O)CC3)sc2cc1C`, the growth is 89% (inactive).

In the case of `Cc1ccc2c(C(C[N+](=O)[O-])c3ccccc3F)c(-c3ccccc3)[nH]c2c1` (stereo unspecified), the growth was 56.9% (inactive).

Consider `CCc1nc(N)nc(N)c1C#CC(C)c1ccc(-c2ccncc2)cc1Cl` (stereo unspecified), for which the growth is 16.2% (inactive).

For the compound `Cc1ccc(NC(=O)C2CCC(CN3CCN(C)CC3)CC2)cc1Nc1nccc(-c2cccnc2)n1` (stereo unspecified), the growth was 96.1% (inactive).

On to `CC/C=C\C[C@H]1C/C=C2/C(=O)C=C[C@H]2C/C=C\CCCC(=O)O1`, for which the growth is 39.4% (inactive).

With `Cc1ccc(-c2onc3c(=O)[nH]nc(-c4ccccc4)c23)cc1`, the growth was 22.8% (inactive).

With `O=c1ccccc(-c2ccc(-c3ccco3)cc2)c1O`, the growth is 19.1% (inactive).

Take `COc1ccc(-c2cc(Nc3ccnc(N4CCOCC4)n3)on2)cc1`: the growth was 36.8% (inactive).

With `Cc1ccccc1COc1ccc(-c2ccnn2-c2ccc(Cl)cc2)cc1`, the growth was 76.6% (inactive).

In the case of `COc1ccc(/C=N/C2=C(C#N)C(c3ccc(N(C)C)cc3)c3ccc4ccccc4c3O2)cc1` (stereo unspecified), the growth is 79.2% (inactive).

On to `c1ccc(CCNc2ncnc3[nH]ncc23)cc1`, for which the growth was 94.4% (inactive).

Consider `CN1CCN(CCCOc2cccc3nc(Nc4ccc(Cl)c(F)c4)ccc23)CC1`, for which the growth was 63.3% (inactive).

`FC(F)(F)c1[nH]ncc1-c1nc2ccc3n[nH]c(C#Cc4cccnc4)c3c2c2c1CCCC2`: the growth was 34.1% (inactive).

As for `CCOc1nc(-c2ccccc2)cc2c(O)c(C(=O)O)[nH]c(=O)c12`, the growth was 60.9% (inactive).

Regarding `CCCCn1cnc2c(Sc3c([N+](=O)[O-])ncn3C)nc(N)nc21`, the growth is 110% (inactive).

With `COc1cc2c(cc1-c1c(C)noc1C)ncc1nc(C3CCCC3)n([C@H](C)COC(F)F)c12`, the growth was 53.7% (inactive).

Take `CN1CCN(CCCOc2cccc3nc(Nc4cc(Cl)cc(Cl)c4)ccc23)CC1`: the growth is 36.7% (inactive).

Consider `COc1ccc(CCNc2nc3c(c(=O)n(Cc4ccc(Br)cc4)c(=O)n3C)n2C)cc1OC`, for which the growth was 84.1% (inactive).

On to `O=C(/C=C/c1cc(CN2CCOCC2)c(O)c2ncccc12)c1cc(CN2CCOCC2)c(O)c2ncccc12`, for which the growth is 30.5% (inactive).

With `Nc1nc2ccc3[nH]ncc3c2c2c1CCCC2`, the growth was -19% (active).

As for `C#CCOc1ccc2ncnc(N3CCC(NC(=O)CCl)CC3)c2c1`, the growth is 71.6% [8.25 µM] (inactive).

Consider `CC1=C(O)C(=O)C(C(C#N)(C#N)C(C#N)C#N)C1` (stereo unspecified), for which the growth is 92.4% (inactive).

Turning to `COc1ccc(CN2c3ccccc3Oc3ccccc32)cc1O`, the growth is 33.8% (inactive).

For `CN1CCN(c2ccc(Nc3c4ccccc4nc4ccccc34)cc2)CC1`, the growth is 105% (inactive).

In the case of `CCCCC(=O)OCC1OC(n2cnc3c(=S)nc[nH]c32)C(OC(=O)CCCC)C1OC(=O)CCCC` (stereo unspecified), the growth is 27.5% (inactive).

For the next experiment, the system named is NCI-H226 lung. Described as above. The note with it: 10 µM unless noted.
Take `COc1ccc(S(=O)(=O)N2CCCCC2)cc1NC(=O)c1[nH]c(C)c2c1CCCCC2=O`: the growth is 46.2% (inactive).

Consider `Oc1ccccc1-c1nnc(CNc2ccc(Cl)cc2)o1`, for which the growth was 30.1% (inactive).

`CCN=C1C=CC(=C(c2ccc(N)cc2)c2ccc(N(CC)CC)c(C)c2)C=C1`: the growth was -30.9% (active).

Regarding `COc1ccc(S(=O)(=O)N2CC3(COC3)C2)cc1NC(=O)c1[nH]c(C)c2c1CCCCC2=O`, the growth is 53.3% (inactive).

For `Cc1ccc(C2=NN3C(C2)c2cc(Br)ccc2OC32CCN(Cc3ccccc3)CC2)o1` (stereo unspecified), the growth is 86.9% (inactive).

With `Oc1cccc2ccc(N/N=C/c3cc(CN4CCOCC4)c(O)c4ncccc34)nc12`, the growth is 26.5% (inactive).

As for `CC/C=C\C[C@H](O)C/C=C1/C(=O)C=C[C@@]1(C)C/C=C\CCCC(=O)OC`, the growth was 121% (inactive).

As for `N#CCCN=Nc1c(O)[nH]c2ccc([N+](=O)[O-])cc12`, the growth was 96% (inactive).

In the case of `O=C(N/N=C/c1ccccc1O)c1ccccc1Nc1ccnc(C(F)(F)F)c1`, the growth was -11.7% (active).

Consider `COc1ccc(C2C(C#N)=C(N)Oc3n[nH]c(-c4cccs4)c32)cc1I` (stereo unspecified), for which the growth was 98.3% (inactive).

With `O=S(=O)(Nc1ccc(OC(F)F)cc1)c1ccc(-c2cnc(C3CC3)o2)cc1`, the growth was 74.1% (inactive).

For `O=C1C=C(OCC=C(Cl)Cl)C(=O)c2ccccc21`, the growth was 97.3% (inactive).

Consider `Cc1cc(C)nc(SC2=C(Nc3ccc(O)cc3)C(=O)N(Cc3ccccc3)C2=O)n1`, for which the growth is 89.7% [40 µM] (inactive).

In the case of `Cc1cc2nc(NC(=O)CN3CCN(CCN4C(=O)c5cccc6cccc(c56)C4=O)CC3)sc2cc1C`, the growth was 89.2% (inactive).

Turning to `Cc1ccc2c(C(C[N+](=O)[O-])c3ccccc3F)c(-c3ccccc3)[nH]c2c1` (stereo unspecified), the growth was 58.6% (inactive).

As for `CCc1nc(N)nc(N)c1C#CC(C)c1ccc(-c2ccncc2)cc1Cl` (stereo unspecified), the growth was 57.4% (inactive).

For the compound `Cc1ccc(NC(=O)C2CCC(CN3CCN(C)CC3)CC2)cc1Nc1nccc(-c2cccnc2)n1` (stereo unspecified), the growth is 99.8% (inactive).

For `CC/C=C\C[C@H]1C/C=C2/C(=O)C=C[C@H]2C/C=C\CCCC(=O)O1`, the growth is 40.5% (inactive).

Consider `Cc1ccc(-c2onc3c(=O)[nH]nc(-c4ccccc4)c23)cc1`, for which the growth is 61.6% (inactive).

For the compound `O=c1ccccc(-c2ccc(-c3ccco3)cc2)c1O`, the growth is 21.7% (inactive).

`COc1ccc(-c2cc(Nc3ccnc(N4CCOCC4)n3)on2)cc1`: the growth is 31.8% (inactive).

Take `Cc1ccccc1COc1ccc(-c2ccnn2-c2ccc(Cl)cc2)cc1`: the growth is 70.3% (inactive).

With `COc1ccc(/C=N/C2=C(C#N)C(c3ccc(N(C)C)cc3)c3ccc4ccccc4c3O2)cc1` (stereo unspecified), the growth is 44.6% (inactive).

With `c1ccc(CCNc2ncnc3[nH]ncc23)cc1`, the growth is 89.4% (inactive).

For `CN1CCN(CCCOc2cccc3nc(Nc4ccc(Cl)c(F)c4)ccc23)CC1`, the growth is 58.1% (inactive).

As for `FC(F)(F)c1[nH]ncc1-c1nc2ccc3n[nH]c(C#Cc4cccnc4)c3c2c2c1CCCC2`, the growth was 47.5% (inactive).

With `CCOc1nc(-c2ccccc2)cc2c(O)c(C(=O)O)[nH]c(=O)c12`, the growth is 101% (inactive).

Consider `CCCCn1cnc2c(Sc3c([N+](=O)[O-])ncn3C)nc(N)nc21`, for which the growth is 96% (inactive).

As to `COc1cc2c(cc1-c1c(C)noc1C)ncc1nc(C3CCCC3)n([C@H](C)COC(F)F)c12`, the growth was 48.1% (inactive).

As for `CN1CCN(CCCOc2cccc3nc(Nc4cc(Cl)cc(Cl)c4)ccc23)CC1`, the growth was -10.9% (active).

On to `COc1ccc(CCNc2nc3c(c(=O)n(Cc4ccc(Br)cc4)c(=O)n3C)n2C)cc1OC`, for which the growth is 86.6% (inactive).

Take `O=C(/C=C/c1cc(CN2CCOCC2)c(O)c2ncccc12)c1cc(CN2CCOCC2)c(O)c2ncccc12`: the growth is 34.6% (inactive).

Consider `Nc1nc2ccc3[nH]ncc3c2c2c1CCCC2`, for which the growth is 6.29% (active).

With `C#CCOc1ccc2ncnc(N3CCC(NC(=O)CCl)CC3)c2c1`, the growth was 2.28% [8.25 µM] (active).

Regarding `CC1=C(O)C(=O)C(C(C#N)(C#N)C(C#N)C#N)C1` (stereo unspecified), the growth was 96.4% (inactive).

`COc1ccc(CN2c3ccccc3Oc3ccccc32)cc1O`: the growth is 93.9% (inactive).

In the case of `CN1CCN(c2ccc(Nc3c4ccccc4nc4ccccc34)cc2)CC1`, the growth was 107% (inactive).

On to `CCCCC(=O)OCC1OC(n2cnc3c(=S)nc[nH]c32)C(OC(=O)CCCC)C1OC(=O)CCCC` (stereo unspecified), for which the growth was 31.4% (inactive).
